Results from PubChem BioAssay AID652195 (Johns Hopkins Ion Channel Center, 2013).
Active and inactive are the calls of the source.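 How the source made its calls: active means peak TRPC6 channel inhibition above 30% at some tested dose, with a fitted dose response curve; inactive means no inhibition at any dose or no curve fitted.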

Each compound was assayed against Short transient receptor potential channel 6 (Mus musculus) (UniProt Q61143) (assay: mouse TRPC6 channel blockers, concentration series – HEK293 cells, membrane potential dye, quadruplicate, selectivity assay for selective TRPC4 inhibitor project, dose response (AID 652195)). Conditions: FDSS; series mostly up to 20 µM; membrane potential ratio (lower = inhibition): at the top concentration.
Sequence of Short transient receptor potential channel 6 (Mus musculus) (Q61143 whole entry, looked up): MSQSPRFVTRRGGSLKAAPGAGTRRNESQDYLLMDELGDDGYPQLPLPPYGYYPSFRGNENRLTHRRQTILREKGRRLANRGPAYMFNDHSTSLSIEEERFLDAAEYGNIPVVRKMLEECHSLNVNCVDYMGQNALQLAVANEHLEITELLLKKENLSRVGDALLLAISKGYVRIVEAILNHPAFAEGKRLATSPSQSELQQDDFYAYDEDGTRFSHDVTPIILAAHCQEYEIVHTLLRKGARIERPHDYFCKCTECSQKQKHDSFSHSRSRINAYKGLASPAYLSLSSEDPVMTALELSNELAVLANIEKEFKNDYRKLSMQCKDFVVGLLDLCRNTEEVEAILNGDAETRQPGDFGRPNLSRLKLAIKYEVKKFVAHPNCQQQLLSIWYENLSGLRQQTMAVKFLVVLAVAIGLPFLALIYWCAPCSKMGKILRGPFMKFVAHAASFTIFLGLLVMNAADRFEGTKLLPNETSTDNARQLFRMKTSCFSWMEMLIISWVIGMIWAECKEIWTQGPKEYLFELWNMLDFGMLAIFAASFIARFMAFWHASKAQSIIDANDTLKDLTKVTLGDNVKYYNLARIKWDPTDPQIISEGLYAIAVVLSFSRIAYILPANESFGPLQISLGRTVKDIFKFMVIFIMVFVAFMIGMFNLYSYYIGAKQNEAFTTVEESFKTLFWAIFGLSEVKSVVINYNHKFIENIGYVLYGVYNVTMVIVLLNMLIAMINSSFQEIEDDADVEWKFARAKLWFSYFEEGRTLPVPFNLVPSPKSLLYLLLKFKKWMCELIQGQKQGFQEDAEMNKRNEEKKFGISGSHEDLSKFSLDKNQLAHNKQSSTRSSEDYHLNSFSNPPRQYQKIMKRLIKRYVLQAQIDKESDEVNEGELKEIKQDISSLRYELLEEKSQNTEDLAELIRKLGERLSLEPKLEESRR

SMILES | membrane potential ratio (lower = inhibition)
Cc1cc(-n2cccc2)nc2ccccc12 | 41.5 (inactive)
OC1CCCN(c2ccc3ccccc3n2)C1 (centres undefined) | 36.9 (inactive)
Cc1cc(N2CCC(F)(F)CC2)nc2ccccc12 | 43.2 (inactive)
Cc1cc(N2CCC(O)CC2)nc2ccccc12 | 44.3 (inactive)
C[C@H]1CCCN1c1ccc2ccccc2n1 | 30.5 (inactive)
Cc1cc(N2CCC(O)C2)nc2ccccc12 (centres undefined) | 33.5 (inactive)
O=C1CCN(c2ccc3ccccc3n2)CC1 | 43.8 (inactive)
Cc1cc(N2CCC(F)CC2)nc2ccccc12 | 37.7 (inactive)
FC1CCN(c2ccc3ccccc3n2)CC1 | 37.4 (inactive)
Cc1cc(-n2cccn2)nc2ccccc12 | 42.6 (inactive)
OC1CCN(c2ccc3ccccc3n2)CC1 | 50.8 (inactive)
c1ccc2nc(N3CCCC3)ccc2c1 | 35.8 (inactive)
Cc1cc(N2CCCC(F)C2)nc2ccccc12 (centres undefined) | 35.9 (inactive)
FC1CCCN(c2ccc3ccccc3n2)C1 (centres undefined) | 43.5 (inactive)
FC1(F)CCN(c2ccc3ccccc3n2)CC1 | 39.6 (inactive)
Cc1cc(-n2ccnc2)nc2ccccc12 | 50.2 (inactive)
Cc1cc(N2CCC(=O)CC2)nc2ccccc12 | 40.5 (inactive)
OC1CCN(c2ccc3ccccc3n2)C1 (centres undefined) | 42.2 (inactive)
Cc1cc(N(C)C)nc2ccccc12 | 37.2 (inactive)
